Assay results as given in the supplement of paper PMC10933113.

Each compound was assayed on KeratinoSens (HaCaT ARE-luciferase) cells (assay: Nrf2/ARE luciferase activation call in qHTS KeratinoSens assay (1 = active, 0 = inactive)).

Structure (SMILES)	Nrf2/ARE luciferase activation call
CCCc1nc(C)c2c(=O)nc(-c3cc(S(=O)(=O)N4CCN(CC)CC4)ccc3OCC)[nH]n12.O=C(O)CC(O)(CC(=O)O)C(=O)O	not active ARE inducer (skin sensitizer alert) (inactive)
CN1CCC(=C2c3ccccc3Sc3ccccc32)CC1.O=C(O)/C=C\C(=O)O	not active ARE inducer (skin sensitizer alert) (inactive)
CCN(CCCc1ccccc1)CCCc1ccccc1.O=C(O)CC(O)(CC(=O)O)C(=O)O	not active ARE inducer (skin sensitizer alert) (inactive)
CN1CCN(CCCN2c3ccccc3Sc3ccc(Cl)cc32)CC1.O=C(O)/C=C\C(=O)O.O=C(O)/C=C\C(=O)O	not active ARE inducer (skin sensitizer alert) (inactive)
CN1C(C)(C)CCCC1(C)C.O=C(O)[C@@H](O)[C@H](O)C(=O)O	not active ARE inducer (skin sensitizer alert) (inactive)
CCOCCn1c(N2CCCN(C)CC2)nc2ccccc21.O=C(O)/C=C/C(=O)O.O=C(O)/C=C/C(=O)O	not active ARE inducer (skin sensitizer alert) (inactive)
O=C(O)/C=C\C(=O)O.O=C(O)/C=C\C(=O)O.c1cc(CN2CCCCC2)cc(OCCCNc2nc3ccccc3s2)c1	not active ARE inducer (skin sensitizer alert) (inactive)
NC[C@H](O)c1ccc(O)c(O)c1.O=C(O)C(O)C(O)C(=O)O.O=C(O)C(O)C(O)C(=O)O	not active ARE inducer (skin sensitizer alert) (inactive)
Cc1cc(C)[nH]c(=O)n1.O=C(Nc1ccc([N+](=O)[O-])cc1)Nc1ccc([N+](=O)[O-])cc1	not active ARE inducer (skin sensitizer alert) (inactive)
NC(CO)(CO)CO.O=C(c1ccccc1)c1ccc2n1CC[C@H]2C(=O)O	not active ARE inducer (skin sensitizer alert) (inactive)
COC[C@H](c1ccc(C(F)(F)F)cc1)N1CCN(C2(C)CCN(C(=O)c3c(C)ncnc3C)CC2)C[C@H]1C.O=C(O)/C=C\C(=O)O	not active ARE inducer (skin sensitizer alert) (inactive)
CN(C)CC[C@@H](c1ccc(Br)cc1)c1ccccn1.O=C(O)/C=C\C(=O)O	not active ARE inducer (skin sensitizer alert) (inactive)
CCCC[N+]1(C)CCCC1.O=S(=O)([O-])C(F)(F)F	not active ARE inducer (skin sensitizer alert) (inactive)
COCCc1ccc(OCC(O)CNC(C)C)cc1.COCCc1ccc(OCC(O)CNC(C)C)cc1.O=C(O)[C@H](O)[C@@H](O)C(=O)O (centres undefined)	not active ARE inducer (skin sensitizer alert) (inactive)
CCCC[n+]1cccc(C)c1.O=S(=O)([O-])C(F)(F)F	not active ARE inducer (skin sensitizer alert) (inactive)
CC(=O)c1ccc2c(c1)N(CCCN(C)C)c1ccccc1S2.O=C(O)/C=C\C(=O)O	not active ARE inducer (skin sensitizer alert) (inactive)
CCC1=C[C@@H]2C[N@](C1)Cc1c([nH]c3ccccc13)[C@@](C(=O)OC)(c1cc3c(cc1OC)N(C)[C@H]1[C@@](O)(C(=O)OC)[C@H](OC(C)=O)[C@]4(CC)C=CCN5CC[C@]31[C@@H]54)C2.O=C(O)C(O)C(O)C(=O)O.O=C(O)C(O)C(O)C(=O)O	active ARE inducer (skin sensitizer alert)
C[n+]1c2cc(N)ccc2cc2ccc(N)cc21.Nc1ccc2cc3ccc(N)cc3nc2c1.[Cl-]	active ARE inducer (skin sensitizer alert)
O=C(CCC1CCN(Cc2ccccc2)CC1)c1ccc2c(c1)NCCCC2.O=C(O)/C=C/C(=O)O	not active ARE inducer (skin sensitizer alert) (inactive)
